{"source": "PubChem BioAssay AID651718", "about": "(The Scripps Research Institute Molecular Screening Center, 2012)", "note": "In all, about 360,000 compounds went through this assay and about 2,700 (0.75%) were called active. Rule as the data show it: active = inhibition above about 4.5%; inactive = the rest. The full list was thinned out, with actives kept by preference."}
{"test_system": "Methionine sulfoxide reductase A (Bos taurus)", "experiment": "bovine MsrA enzyme inhibitors, primary screen, biochemical, absorbance, HTS (AID 651718);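 also: 0% = vehicle wells with enzyme and 100% = reference inhibitor wells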", "conditions": "purified bovine MsrA, absorbance read-out; at 15.5 µM; active compounds read high"}
{"smiles": "CCN(CC)Cc1c(C(=O)OC)nnn1-c1nonc1N", "inhibition": "0.6% (inactive)"}
{"smiles": "COC(=O)[C@]12C[C@H](CC(=O)NCCc3ccccc3OC)C(=O)N(Cc3ccccc3)C1=C[C@H](C(C)C)O[C@@H]2C1CC1", "inhibition": "0.87% (inactive)"}
{"smiles": "Clc1cc(-c2ccc(/C=N/n3cnnc3)o2)ccc1Br", "inhibition": "0.91% (inactive)"}
{"smiles": "O=C(COc1cc(Cl)c(Cl)cc1Cl)NCCc1ccccn1", "inhibition": "-0.1% (inactive)"}
{"smiles": "COc1cc(/C=C/C(=O)OCC(=O)N2CCOCC2)ccc1OCC#N", "inhibition": "2.74% (inactive)"}
{"smiles": "CCc1nnc(NC(=O)/C=C/c2ccc(C)o2)s1", "inhibition": "5.52% (active)"}
{"smiles": "CCN(CC)C(=O)c1sc(NC(=O)c2ccco2)c(C#N)c1C", "inhibition": "4.94% (active)"}
{"smiles": "NC(=O)CSc1nnc(NC(=O)c2ccc(Br)o2)s1", "inhibition": "4.64% (active)"}
{"smiles": "CCc1nnc(NC(=O)c2ccco2)s1", "inhibition": "2.11% (inactive)"}
{"smiles": "CCOc1ccccc1C(=O)N1CCC[C@@H]1C(=O)N1CCC[C@H]1C(=O)NCc1ccccc1", "inhibition": "0% (inactive)"}
{"smiles": "CC(C)OP(=O)(OC(C)C)C(Nc1ccccc1)c1cccc([N+](=O)[O-])c1", "note": "(stereo not given)", "inhibition": "1.56% (inactive)"}
{"smiles": "COc1cc(C2C(C(=O)c3sc(C)nc3C)=C(O)C(=O)N2CCN(C)C)cc(OC)c1OC", "note": "(stereo not given)", "inhibition": "18.4% (active)"}
{"smiles": "COC(=O)[C@]12C[C@H](CC(=O)NCCC(C)C)C(=O)N(CCc3ccc(OC)c(OC)c3)C1=C[C@H](C(C)(C)C)O[C@@H]2C", "inhibition": "-0.48% (inactive)"}
{"smiles": "Cc1[nH]c2ccccc2c1CC(=O)Nc1ccc(Nc2cccnc2)c(-c2cccc(Cl)c2)c1", "inhibition": "0.91% (inactive)"}
{"smiles": "O=C(Oc1c(-c2ccco2)oc2ccccc2c1=O)c1cccnc1", "inhibition": "5.77% (active)"}
{"smiles": "O=C(Nc1ccc(C(=O)O)cc1)/C(=C/c1ccc([N+](=O)[O-])cc1)NC(=O)c1ccccc1", "inhibition": "5.97% (active)"}
{"smiles": "CC(C)[C@@H](C)/C=C/[C@@H](C)[C@H]1CC[C@@H]2[C@]1(C)CCC1[C@]23C=C[C@]2(C[C@@H](O)CC[C@]12C)N(c1ccc([N+](=O)[O-])cn1)O3", "note": "(stereo not given in full)", "inhibition": "-1.75% (inactive)"}
{"smiles": "CCCCNc1cccc2c1S(=O)(=O)N[C@@H](C)CO2", "inhibition": "0.33% (inactive)"}
{"smiles": "CN1CCN(CCC(=O)N/N=C/C=C2\\N(C)c3ccccc3C2(C)C)CC1", "inhibition": "4.78% (active)"}
{"smiles": "O=C(C(=O)N1CCC(CNC(=O)c2cccnc2Cl)CC1)c1cccs1", "inhibition": "0.64% (inactive)"}
{"smiles": "COc1ccc(-n2nnnc2SCC(=O)c2ccc(OC)c(OC)c2)cc1", "inhibition": "1.76% (inactive)"}
{"smiles": "C/C(=N\\NC(=S)NC1CCCCC1)c1ccc(C)o1", "inhibition": "2.23% (inactive)"}
{"smiles": "Cc1cc(=O)oc2c3c(cc(OCC(=O)NCc4ccccn4)c12)OC(C)(C)CC3", "inhibition": "2.4% (inactive)"}
{"smiles": "COc1ccccc1-c1cnn2c(N3CCOCC3)cc(C)nc12", "inhibition": "1.96% (inactive)"}
{"smiles": "Cc1cc(N2CCN(C(=O)OC(C)(C)C)C[C@H]2C)ccc1N1CCN(Cc2ccccc2)[C@H](C)C1", "inhibition": "-0.82% (inactive)"}
{"smiles": "Cc1sc2c(c1C)c(=O)n(-c1ccccc1)c1nncn21", "inhibition": "0.74% (inactive)"}
{"smiles": "COc1ccc(CCNC(=S)NC(=O)/C=C/c2ccc(C)cc2)cc1OC", "inhibition": "0.54% (inactive)"}
{"smiles": "Cc1cc2c(cc1C)NC1(C[C@H]3CCC(=O)N4CC[C@@H](C1)[C@@H]34)C(=NC(C)(C)CC(C)(C)C)N2", "note": "(stereo not given in full)", "inhibition": "0.45% (inactive)"}
{"smiles": "CC1(C)CC(=O)C/C(=N\\NC(=O)c2cccs2)C1", "inhibition": "0.04% (inactive)"}
{"smiles": "O=C(COC(=O)COc1cc(Cl)c(Cl)cc1Cl)NC1CC1", "inhibition": "3.33% (inactive)"}
{"smiles": "Cc1cccc(C)c1NC(=O)C(Cl)C(=O)c1ccccc1", "note": "(stereo not given)", "inhibition": "-0.19% (inactive)"}
{"smiles": "O=C(Cc1ccc([N+](=O)[O-])cc1)N/N=C/c1ccco1", "inhibition": "1.04% (inactive)"}
{"smiles": "N#Cc1c(N)nc2c3c(sc(=N)c2c1N)NC(=O)CC3c1ccccc1Cl", "note": "(stereo not given)", "inhibition": "6.25% (active)"}
{"smiles": "CN1/C(=C\\C=C2\\N=C(c3ccc(F)cc3)OC2=O)C(C)(C)c2ccccc21", "inhibition": "0.34% (inactive)"}
{"smiles": "COc1cccc(CNCc2ccc3c(c2)OCO3)c1", "inhibition": "0.46% (inactive)"}
{"smiles": "CN1C(=O)C(Br)(Br)CC1c1cccnc1", "note": "(stereo not given)", "inhibition": "1.57% (inactive)"}
{"smiles": "Cc1nnsc1C(=O)N/N=C/c1cccc(C(F)(F)F)c1", "inhibition": "-1.17% (inactive)"}
{"smiles": "CCOC(=O)Cn1c2c(n(-c3ccc(F)cc3)c1=O)C=C(c1ccccc1)[C@@H](C)C(C(=O)N(C)C1CCCCC1)=C2", "inhibition": "-0.4% (inactive)"}
{"smiles": "COc1ccc(S(=O)(=O)Nc2ccc3c(c2)C(=O)N([C@H](C)CO)C[C@H](C)[C@@H](CN(C)C)OCCCC[C@H](C)O3)cc1", "inhibition": "0.52% (inactive)"}
{"smiles": "CC(=O)C1=C(C)N(Cc2ccccc2)C(=S)NC1c1cccc(Br)c1", "note": "(stereo not given)", "inhibition": "0.33% (inactive)"}
{"smiles": "Cc1ccc(NC(=O)/C(=C\\c2ccccc2)NC(=O)c2ccco2)cc1", "inhibition": "1.7% (inactive)"}
{"smiles": "N=C1c2ccccc2-c2ccccc21", "inhibition": "0.22% (inactive)"}
{"smiles": "CC(/C=N/NC(=O)c1ccncc1)=C\\c1ccco1", "inhibition": "4.8% (active)"}
{"smiles": "Cn1c(=O)c2c(SCC(=O)N3CCOCC3)nc(C3CC3)nc2n(C)c1=O", "inhibition": "-0.05% (inactive)"}
{"smiles": "O=c1[nH]c(-c2ccccc2)cn1C1CCN(Cc2ccc(-c3nc4ccc(F)cc4nc3-c3ccccc3)cc2)CC1", "inhibition": "1.06% (inactive)"}
{"smiles": "O=C(Nc1c(Cl)c(C2CC2)nn1-c1ccccc1)C(Cl)(Cl)Cl", "inhibition": "-0.78% (inactive)"}
{"smiles": "Cc1nc2ccccc2n1C(=O)N1CCOCC1", "inhibition": "-0.3% (inactive)"}
{"smiles": "COc1ccccc1C(=O)N/C(=C/c1ccc2c(c1)OCO2)C(=O)Nc1cccc(C(=O)O)c1", "inhibition": "5.04% (active)"}
{"smiles": "Cc1ccc(OCCCC(=O)Nc2ccc(N3CCOCC3)cc2)cc1", "inhibition": "-1.28% (inactive)"}
{"smiles": "CC(C)[C@H]1COCCS(=O)(=O)N1Cc1ccccc1-c1cccc2c1sc1ccccc12", "inhibition": "1.34% (inactive)"}
{"smiles": "CC(C=Cc1ccccc1)=NNS(=O)(=O)c1ccc([N+](=O)[O-])cc1", "inhibition": "0.99% (inactive)"}
{"smiles": "Cc1ccc(C(=O)N2CCCc3ccccc32)c(Cl)c1", "inhibition": "-0.31% (inactive)"}
{"smiles": "CC1CC(c2ccccc2)n2nc(NC(=O)c3cccs3)nc2N1", "note": "(stereo not given)", "inhibition": "-0.81% (inactive)"}
{"smiles": "Cc1cc(C(=O)NNC(=S)NC(C)c2ccccc2)cs1", "note": "(stereo not given)", "inhibition": "0.13% (inactive)"}
{"smiles": "Nc1[nH]c(C(=O)c2ccc(Br)cc2)c(-c2ccc3c(c2)OCO3)c1C(=O)NCCc1c[nH]c2ccccc12", "inhibition": "1.06% (inactive)"}
